Reference: PubChem BioAssay AID1159580 (chemical genetic matrix, 2015)
Values joined by “and” are separate entries in the source; they are usually repeats but may differ in a detail not shown here. Equal values may be shown once. About 2,000 (36%) of roughly 5,500 compounds were called active. Not shown: some 18% with an inconclusive outcome. No stated cut-off is given here; in the data, active means normalized growth mostly below about 0.91 (no sharp cut-off); inconclusive means no clear call, values can overlap the other calls; inactive means mostly above about 0.92. The list shows a part of the results. Some structures have more than one record in an assay (separate samples or runs), and their calls can disagree.

Experiment: chemical genetic growth profiling, strain panel (AID 1159580);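 further: tested at 20 µM; growth read once vehicle control cultures reached saturation at 30 °C; 1 = growth at the plate median or of vehicle wells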
Settings: growth OD

Measured: normalized growth

CN1CCN(CCCN2c3ccccc3Sc3ccc(C(F)(F)F)cc32)CC1
active: S. cerevisiae deletion strains, locus YJR075W, strain HOC1, stronger effect = lower value 0.0765 and 0.787 | S. cerevisiae deletion strains, locus YKL009W, strain mrt4, stronger effect = lower value 0.875 | S. cerevisiae deletion strains, locus YKL160W, strain elf1, stronger effect = lower value 0.0849 | S. cerevisiae deletion strains, locus YKL190W, strain CNB1, stronger effect = lower value 0.0505 | S. cerevisiae deletion strains, locus YKR001C, strain vps1, stronger effect = lower value 0.0668 | S. cerevisiae deletion strains, locus YKR026C, strain gcn3, stronger effect = lower value 0.0825 | S. cerevisiae deletion strains, locus YKR091W, strain srl3, stronger effect = lower value 0.073 | S. cerevisiae deletion strains, locus YLL001W, strain dnm1, stronger effect = lower value 0.0784 | S. cerevisiae deletion strains, locus YLL026W, stronger effect = lower value 0.0619 | S. cerevisiae deletion strains, locus YLL041C, strain sdh2, stronger effect = lower value 0.0714 | S. cerevisiae deletion strains, locus YLR027C, strain aat2, stronger effect = lower value 0.0651 | S. cerevisiae deletion strains, locus YLR039C, strain RIC1, stronger effect = lower value 0.105 | S. cerevisiae deletion strains, locus YLR058C, strain SHM2, stronger effect = lower value 0.0587 | S. cerevisiae deletion strains, locus YLR102C, strain apc9, stronger effect = lower value 0.0738 | S. cerevisiae deletion strains, locus YLR221C, strain rsa3, stronger effect = lower value 0.0717 | S. cerevisiae deletion strains, locus YLR258W, strain gsy2, stronger effect = lower value 0.0705 | S. cerevisiae deletion strains, locus YLR262C, strain YPT6 (second series), stronger effect = lower value 0.0947 | S. cerevisiae deletion strains, locus YLR262C, strain YPT6, stronger effect = lower value 0.129 | S. cerevisiae deletion strains, locus YLR268W, strain sec22, stronger effect = lower value 0.0809 | S. cerevisiae deletion strains, locus YLR320W, strain mms22, stronger effect = lower value 0.0931 | S. cerevisiae deletion strains, locus YLR330W, strain CHS5, stronger effect = lower value 0.0585 | S. cerevisiae deletion strains, locus YLR342W, strain FKS1 (second series), stronger effect = lower value 0.0849 | S. cerevisiae deletion strains, locus YLR342W, strain FKS1, stronger effect = lower value 0.0733 | S. cerevisiae deletion strains, locus YLR357W, strain rsc2, stronger effect = lower value 0.148 | S. cerevisiae deletion strains, locus YLR370C, strain arc18, stronger effect = lower value 0.0604 | S. cerevisiae deletion strains, locus YLR371W, strain rom2, stronger effect = lower value 0.0675 | S. cerevisiae deletion strains, locus YLR384C, strain iki3, stronger effect = lower value 0.0666 | S. cerevisiae deletion strains, locus YLR418C, strain cdc73, stronger effect = lower value 0.125 | S. cerevisiae deletion strains, locus YML016C, strain PPZ1, stronger effect = lower value 0.0583 | S. cerevisiae deletion strains, locus YML032C, strain rad52, stronger effect = lower value 0.0831 | S. cerevisiae deletion strains, locus YML120C, strain ndi1, stronger effect = lower value 0.0683 | S. cerevisiae deletion strains, locus YML124C, strain tub3, stronger effect = lower value 0.0843 | S. cerevisiae deletion strains, locus YMR058W, strain fet3, stronger effect = lower value 0.0611 | S. cerevisiae deletion strains, locus YMR078C, strain ctf18, stronger effect = lower value 0.239 | S. cerevisiae deletion strains, locus YMR125W, strain sto1, stronger effect = lower value 0.0897 | S. cerevisiae deletion strains, locus YMR129W, stronger effect = lower value 0.061 | S. cerevisiae deletion strains, locus YMR205C, strain PFK2, stronger effect = lower value 0.199 | S. cerevisiae deletion strains, locus YMR223W, strain ubp8, stronger effect = lower value 0.0945 | S. cerevisiae deletion strains, locus YMR231W, strain pep5, stronger effect = lower value 0.0666 | S. cerevisiae deletion strains, locus YMR307W, strain GAS1, stronger effect = lower value 0.122 and 0.848 | S. cerevisiae deletion strains, locus YNL067W, strain RPL9B, stronger effect = lower value 0.0685 | S. cerevisiae deletion strains, locus YNL071W, strain lat1, stronger effect = lower value 0.0775 | S. cerevisiae deletion strains, locus YNL128W, strain TEP1, stronger effect = lower value 0.0773 | S. cerevisiae deletion strains, locus YNL153C, strain GIM3, stronger effect = lower value 0.0603 and 0.583 | S. cerevisiae deletion strains, locus YNL175C, strain NOP13, stronger effect = lower value 1.15 [resistant] | S. cerevisiae deletion strains, locus YNL209W, strain ssb2, stronger effect = lower value 0.0693 | S. cerevisiae deletion strains, locus YNL224C, strain SQS1, stronger effect = lower value 1.11 [resistant] | S. cerevisiae deletion strains, locus YNL233W, strain BNI4, stronger effect = lower value 0.0609 | S. cerevisiae deletion strains, locus YNL248C, strain rpa49, stronger effect = lower value 0.102 | S. cerevisiae deletion strains, locus YNL307C, strain MCK1, stronger effect = lower value 0.0726 | S. cerevisiae deletion strains, locus YNL322C, strain KRE1, stronger effect = lower value 0.0571 | S. cerevisiae deletion strains, locus YNR049C, strain mso1, stronger effect = lower value 0.0676 | S. cerevisiae deletion strains, locus YNR052C, strain pop2, stronger effect = lower value 0.0713 | S. cerevisiae deletion strains, locus YOL006C, strain TOP1, stronger effect = lower value 0.119 | S. cerevisiae deletion strains, locus YOL012C, strain htz1 0.176 | S. cerevisiae deletion strains, locus YOL147C, strain pex11, stronger effect = lower value 0.0736 | S. cerevisiae deletion strains, locus YOR001W, strain rrp6, stronger effect = lower value 0.0923 | S. cerevisiae deletion strains, locus YOR061W, strain CKA2, stronger effect = lower value 0.0554 | S. cerevisiae deletion strains, locus YOR069W, strain VPS5, stronger effect = lower value 0.112 | S. cerevisiae deletion strains, locus YOR070C, strain gyp1, stronger effect = lower value 0.0657 | S. cerevisiae deletion strains, locus YOR080W, strain dia2, stronger effect = lower value 0.0771 | S. cerevisiae deletion strains, locus YOR083W, strain WHI5 (second series), stronger effect = lower value 0.748 | S. cerevisiae deletion strains, locus YOR083W, strain WHI5, stronger effect = lower value 0.0778 | S. cerevisiae deletion strains, locus YOR106W, strain vam3, stronger effect = lower value 0.0723 | S. cerevisiae deletion strains, locus YOR136W, strain idh2, stronger effect = lower value 0.0795 | S. cerevisiae deletion strains, locus YOR144C, strain elg1, stronger effect = lower value 0.0731 | S. cerevisiae deletion strains, locus YOR184W, strain ser1, stronger effect = lower value 0.0849 | S. cerevisiae deletion strains, locus YOR265W, strain rbl2, stronger effect = lower value 0.0652 | S. cerevisiae deletion strains, locus YOR270C, strain vph1, stronger effect = lower value 0.136 | S. cerevisiae deletion strains, locus YOR290C, strain snf2, stronger effect = lower value 0.0834 | S. cerevisiae deletion strains, locus YOR316C, strain cot1, stronger effect = lower value 0.0693 | S. cerevisiae deletion strains, locus YPL051W, strain arl3, stronger effect = lower value 0.12 | S. cerevisiae deletion strains, locus YPL055C, strain LGE1, stronger effect = lower value 0.072 and 0.65 | S. cerevisiae deletion strains, locus YPL078C, strain atp4, stronger effect = lower value 0.161 | S. cerevisiae deletion strains, locus YPL106C, strain sse1, stronger effect = lower value 0.104 | S. cerevisiae deletion strains, locus YPL240C, strain hsp82, stronger effect = lower value 0.0671 | S. cerevisiae deletion strains, locus YPL241C, strain CIN2, stronger effect = lower value 0.0575 | S. cerevisiae deletion strains, locus YPR119W, strain clb2, stronger effect = lower value 0.079 | S. cerevisiae deletion strains, locus YPR163C, strain tif3, stronger effect = lower value 0.0727 | S. cerevisiae deletion strains, locus YPR167C, strain met16, stronger effect = lower value 0.0761 | S. cerevisiae deletion strains, strain wtn01, stronger effect = lower value 0.073 | S. cerevisiae strains, strain wild type, stronger effect = lower value 0.0552
inactive: S. cerevisiae deletion strains, locus YKL068W, stronger effect = lower value 0.984 | S. cerevisiae deletion strains, locus YKL085W, strain MDH1 (second series), stronger effect = lower value 0.957 | S. cerevisiae deletion strains, locus YKL085W, strain MDH1, stronger effect = lower value 0.957 | S. cerevisiae deletion strains, locus YLR113W, strain HOG1, stronger effect = lower value 0.941 | S. cerevisiae deletion strains, locus YNL183C, strain NPR1, stronger effect = lower value 0.91 | S. cerevisiae deletion strains, locus YNL197C, strain WHI3, stronger effect = lower value 1.08 | S. cerevisiae deletion strains, locus YNL250W, strain rad50, stronger effect = lower value 0.968 | S. cerevisiae deletion strains, locus YNL271C, strain bni1, stronger effect = lower value 0.982 | S. cerevisiae deletion strains, locus YNL298W, strain CLA4, stronger effect = lower value 0.938 | S. cerevisiae deletion strains, locus YNL322C, strain KRE1 (second series), stronger effect = lower value 0.978 | S. cerevisiae deletion strains, locus YOR231W, strain MKK1, stronger effect = lower value 0.939 | S. cerevisiae deletion strains, locus YPL256C, strain CLN2, stronger effect = lower value 0.914 | S. cerevisiae deletion strains, locus YPR141C, strain kar3, stronger effect = lower value 0.98
0.122 (active) and 1 (inactive): S. cerevisiae deletion strains, locus YMR263W, strain SAP30, stronger effect = lower value
